PubChem BioAssay (NCATS)
Results filed as inconclusive are left out. Calls of active or inactive are those of the source. The call rests on the fitted dose curve; in most records, active means well fitted curve in the direction sought with a large enough effect; inconclusive means small, poorly fitted or top-dose-only effect, or another doubt; inactive means no such curve, though single readings can be large; an effect the other way counts as inactive or inconclusive.

Target: Nuclear receptor subfamily 1 group I member 3 (Homo sapiens) (UniProt Q14994)
Assay: Primary qHTS for agonist of constitutive androstane receptor (CAR) against the NCATS DSHEA and TCM libraries (AID 1794839);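 further: HepG2 cells expressing human CAR with a CYP2B6 reporter plus PK11195 antagonist; luciferase reporter luminescence read with ONE-Glo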
Conditions: CAR agonist reporter cells, qHTS luminescence, CAR antagonist co-added at 0.75 µM; series mostly up to 22 µM; activation: at the top concentration
Outline: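 Cells stably carrying hCAR and a CYP2B6 reporter (HepG2 background) are seeded and allowed 5 h to adhere. Substances at multiple concentrations are added alongside 0.75 µM PK11195, and luciferase signal is measured after 24 h.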
Further: 0% is about no effect.

Nuclear receptor subfamily 1 group I member 3 (Homo sapiens), sequence (Q14994 whole entry, looked up): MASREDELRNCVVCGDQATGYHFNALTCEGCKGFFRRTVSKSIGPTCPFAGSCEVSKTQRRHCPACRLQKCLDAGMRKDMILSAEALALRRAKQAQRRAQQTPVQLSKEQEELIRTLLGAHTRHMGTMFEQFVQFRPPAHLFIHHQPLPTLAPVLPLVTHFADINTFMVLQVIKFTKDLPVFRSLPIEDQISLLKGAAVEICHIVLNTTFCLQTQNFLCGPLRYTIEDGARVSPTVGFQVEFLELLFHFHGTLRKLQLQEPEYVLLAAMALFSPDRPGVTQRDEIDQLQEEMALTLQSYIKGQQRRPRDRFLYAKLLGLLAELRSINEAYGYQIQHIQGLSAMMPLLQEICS

Structure (SMILES) | activation
CC(C)=CCC[C@](C)(O[C@@H]1O[C@H](CO[C@@H]2O[C@H](CO)[C@@H](O)[C@H](O)[C@H]2O)[C@@H](O)[C@H](O)[C@H]1O)C1CC[C@]2(C)[C@@H]1[C@H](O)CC1[C@@]3(C)CC[C@H](O[C@@H]4O[C@H](CO)[C@@H](O)[C@H](O)[C@H]4O[C@@H]4O[C@H](CO)[C@@H](O)[C@H](O)[C@H]4O)C(C)(C)[C@@H]3CC[C@]12C (some centres not stated) | 3.29% [at 8.32 µM] (inactive)
CC(C)=CCC[C@](C)(O)[C@H]1CC[C@]2(C)[C@@H]1[C@H](O)CC1[C@@]3(C)CC[C@H](O)C(C)(C)[C@@H]3[C@@H](O[C@@H]3O[C@H](CO)[C@@H](O)[C@H](O)[C@H]3O[C@@H]3O[C@H](CO)[C@@H](O)[C@H](O)[C@H]3O)C[C@]12C (some centres not stated) | -26.6% (inactive)
C[C@@]12CC[C@@H]3[C@@](CC[C@H]4[C@@]3(C)CCC[C@@]4(C)C(=O)O)(CC1=O)C2 | 0.197% [at 40 µM] (inactive)
CC1CC[C@]2(C(=O)O)CC[C@]3(C(=O)O)C(=CCC4[C@@]5(C)CC[C@H](OC6OC(C)C(O)C(OC7OC(CO)C(O)C(O)C7O)C6O)C(C)(C)C5CC[C@]43C)C2C1C (some centres not stated) | -25.8% (inactive)
OC[C@H]1O[C@@H](OC[C@H]2O[C@@H](OC/C=C/c3ccccc3)[C@H](O)[C@@H](O)[C@@H]2O)[C@@H](O)[C@@H]1O | 11% (inactive)
CC(C)=CCC(O)/C(C)=C/CO[C@@H]1O[C@H](CO)[C@@H](O)[C@H](O)[C@H]1O (some centres not stated) | 5.77% [at 40 µM] (inactive)

Tested on: not listed separately
Assay: HepG2 viability counterscreen (readout 2: ATP content) against the NCATS DSHEA and TCM libraries (AID 1794840);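 further: HepG2 cells exposed to substances for about 24 h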
Conditions: ATP content luminescence; series mostly up to 15.1 µM; activity change, negative = cytotoxic: at the top concentration
Outline: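 Cytotoxicity was assessed in HepG2 cells plated at 1,000 cells/well and exposed for about 24 hours to a concentration series. Protease activity and ATP content were measured sequentially in each well.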

Structure (SMILES) | activity change, negative = cytotoxic
CC(C)=CCC[C@](C)(O[C@@H]1O[C@H](CO[C@@H]2O[C@H](CO)[C@@H](O)[C@H](O)[C@H]2O)[C@@H](O)[C@H](O)[C@H]1O)C1CC[C@]2(C)[C@@H]1[C@H](O)CC1[C@@]3(C)CC[C@H](O[C@@H]4O[C@H](CO)[C@@H](O)[C@H](O)[C@H]4O[C@@H]4O[C@H](CO)[C@@H](O)[C@H](O)[C@H]4O)C(C)(C)[C@@H]3CC[C@]12C (some centres not stated) | -2.72% [at 5.68 µM] (inactive)
CC(C)=CCC[C@](C)(O)[C@H]1CC[C@]2(C)[C@@H]1[C@H](O)CC1[C@@]3(C)CC[C@H](O)C(C)(C)[C@@H]3[C@@H](O[C@@H]3O[C@H](CO)[C@@H](O)[C@H](O)[C@H]3O[C@@H]3O[C@H](CO)[C@@H](O)[C@H](O)[C@H]3O)C[C@]12C (some centres not stated) | -1.21% (inactive)
C[C@@]12CC[C@@H]3[C@@](CC[C@H]4[C@@]3(C)CCC[C@@]4(C)C(=O)O)(CC1=O)C2 | 11.6% [at 27.3 µM] (inactive)
CC1CC[C@]2(C(=O)O)CC[C@]3(C(=O)O)C(=CCC4[C@@]5(C)CC[C@H](OC6OC(C)C(O)C(OC7OC(CO)C(O)C(O)C7O)C6O)C(C)(C)C5CC[C@]43C)C2C1C (some centres not stated) | -4.25% (inactive)
OC[C@H]1O[C@@H](OC[C@H]2O[C@@H](OC/C=C/c3ccccc3)[C@H](O)[C@@H](O)[C@@H]2O)[C@@H](O)[C@@H]1O | -6.79% (inactive)
CC(C)=CCC(O)/C(C)=C/CO[C@@H]1O[C@H](CO)[C@@H](O)[C@H](O)[C@H]1O (some centres not stated) | -0.619% [at 27.3 µM] (inactive)
